Where “and” joins values, the source holds several entries; their conditions need not be identical. Identical values can stand only once.
Assays:
[1] = target: Leukocyte tyrosine kinase receptor (Homo sapiens) (UniProt P29376); conditions: at 1 µM;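 also: each value is the mean inhibition of LTK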
[2] = target: Tyrosine-protein kinase Lyn (Homo sapiens) (UniProt P07948); conditions: at 0.1 µM
[3] = target: Tyrosine-protein kinase Lyn (Homo sapiens) (UniProt P07948); conditions: at 1 µM
[4] = target: Tyrosine-protein kinase Lyn (Homo sapiens) (UniProt P07948); conditions: at 0.1 µM; remark: listed apart in the source
[5] = target: Tyrosine-protein kinase Lyn (Homo sapiens) (UniProt P07948); conditions: at 1 µM; remark: listed apart in the source
[6] = target: T1, Tyrosine-protein kinase Mer (Homo sapiens) (UniProt Q12866); conditions: at 0.1 µM
T1 sequence (whole entry): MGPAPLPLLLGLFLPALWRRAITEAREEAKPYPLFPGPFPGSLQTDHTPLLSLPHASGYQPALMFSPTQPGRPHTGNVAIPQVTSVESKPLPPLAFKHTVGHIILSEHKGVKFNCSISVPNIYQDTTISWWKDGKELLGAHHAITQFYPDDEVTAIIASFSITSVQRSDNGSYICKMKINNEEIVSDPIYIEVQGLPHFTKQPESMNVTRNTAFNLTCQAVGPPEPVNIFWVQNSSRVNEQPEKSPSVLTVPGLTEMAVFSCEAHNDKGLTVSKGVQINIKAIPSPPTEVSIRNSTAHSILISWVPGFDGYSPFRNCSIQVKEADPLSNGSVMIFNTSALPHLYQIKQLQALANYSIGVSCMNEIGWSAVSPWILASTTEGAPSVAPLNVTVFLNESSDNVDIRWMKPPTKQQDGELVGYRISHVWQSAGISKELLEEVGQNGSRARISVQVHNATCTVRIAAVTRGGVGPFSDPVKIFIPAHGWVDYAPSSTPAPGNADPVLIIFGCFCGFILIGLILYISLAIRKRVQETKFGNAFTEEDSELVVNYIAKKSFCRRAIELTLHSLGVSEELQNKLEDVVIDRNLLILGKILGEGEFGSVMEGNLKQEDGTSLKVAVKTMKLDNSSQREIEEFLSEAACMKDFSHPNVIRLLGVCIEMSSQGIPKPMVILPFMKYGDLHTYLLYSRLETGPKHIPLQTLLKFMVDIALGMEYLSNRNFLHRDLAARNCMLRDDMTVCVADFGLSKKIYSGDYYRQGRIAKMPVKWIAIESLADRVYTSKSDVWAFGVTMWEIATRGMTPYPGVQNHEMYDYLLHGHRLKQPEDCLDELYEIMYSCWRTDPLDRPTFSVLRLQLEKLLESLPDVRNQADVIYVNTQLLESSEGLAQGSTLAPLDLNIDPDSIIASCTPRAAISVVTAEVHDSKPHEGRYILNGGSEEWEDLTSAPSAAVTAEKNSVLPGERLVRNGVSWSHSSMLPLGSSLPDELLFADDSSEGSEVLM

[7] = target: T1, Tyrosine-protein kinase Mer (Homo sapiens); conditions: at 1 µM
[8] = target: Hepatocyte growth factor receptor (Homo sapiens) (UniProt P08581); conditions: at 0.1 µM
Sequence of Hepatocyte growth factor receptor (Homo sapiens) (P08581 whole entry): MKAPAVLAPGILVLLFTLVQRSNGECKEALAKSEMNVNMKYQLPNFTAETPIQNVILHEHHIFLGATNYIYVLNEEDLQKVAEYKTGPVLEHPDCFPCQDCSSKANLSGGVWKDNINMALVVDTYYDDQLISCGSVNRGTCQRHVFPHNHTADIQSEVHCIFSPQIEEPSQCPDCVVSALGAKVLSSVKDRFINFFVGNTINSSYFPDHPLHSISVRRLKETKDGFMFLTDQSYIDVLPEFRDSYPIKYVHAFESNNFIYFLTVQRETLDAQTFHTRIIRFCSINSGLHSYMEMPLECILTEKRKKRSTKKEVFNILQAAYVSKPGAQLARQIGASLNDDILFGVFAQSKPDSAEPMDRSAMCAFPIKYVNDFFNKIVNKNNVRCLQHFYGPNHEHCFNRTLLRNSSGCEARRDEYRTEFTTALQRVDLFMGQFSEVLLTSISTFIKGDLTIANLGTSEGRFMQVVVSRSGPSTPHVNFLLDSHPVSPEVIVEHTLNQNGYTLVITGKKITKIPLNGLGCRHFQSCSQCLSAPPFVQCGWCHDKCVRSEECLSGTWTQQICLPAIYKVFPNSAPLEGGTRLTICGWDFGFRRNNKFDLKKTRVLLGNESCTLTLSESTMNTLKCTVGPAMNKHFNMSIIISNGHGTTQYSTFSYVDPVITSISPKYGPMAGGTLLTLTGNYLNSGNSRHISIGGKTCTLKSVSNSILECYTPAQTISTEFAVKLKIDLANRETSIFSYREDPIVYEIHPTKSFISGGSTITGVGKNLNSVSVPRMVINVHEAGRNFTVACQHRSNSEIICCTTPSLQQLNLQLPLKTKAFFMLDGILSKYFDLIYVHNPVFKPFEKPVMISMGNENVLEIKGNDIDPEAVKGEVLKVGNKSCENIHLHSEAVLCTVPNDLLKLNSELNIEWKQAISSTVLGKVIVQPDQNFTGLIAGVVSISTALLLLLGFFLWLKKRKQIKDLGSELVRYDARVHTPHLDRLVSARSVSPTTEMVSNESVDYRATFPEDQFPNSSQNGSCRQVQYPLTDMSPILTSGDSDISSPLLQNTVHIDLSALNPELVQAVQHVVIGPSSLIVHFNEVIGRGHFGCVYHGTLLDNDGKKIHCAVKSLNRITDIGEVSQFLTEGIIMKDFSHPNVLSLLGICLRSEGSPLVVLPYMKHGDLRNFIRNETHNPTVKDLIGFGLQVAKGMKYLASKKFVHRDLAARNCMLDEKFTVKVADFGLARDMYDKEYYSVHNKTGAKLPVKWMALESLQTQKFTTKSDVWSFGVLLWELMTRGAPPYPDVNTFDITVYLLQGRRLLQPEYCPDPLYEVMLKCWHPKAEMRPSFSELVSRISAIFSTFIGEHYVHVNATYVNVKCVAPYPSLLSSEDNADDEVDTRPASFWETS

[9] = target: Hepatocyte growth factor receptor (Homo sapiens) (UniProt P08581); conditions: at 1 µM
[10] = target: T2, Muscle, skeletal receptor tyrosine-protein kinase (Homo sapiens) (UniProt O15146); conditions: at 0.1 µM;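 also: values are mean inhibition of MuSK from the GSK PKIS kinase screening panel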
T2 sequence (whole entry): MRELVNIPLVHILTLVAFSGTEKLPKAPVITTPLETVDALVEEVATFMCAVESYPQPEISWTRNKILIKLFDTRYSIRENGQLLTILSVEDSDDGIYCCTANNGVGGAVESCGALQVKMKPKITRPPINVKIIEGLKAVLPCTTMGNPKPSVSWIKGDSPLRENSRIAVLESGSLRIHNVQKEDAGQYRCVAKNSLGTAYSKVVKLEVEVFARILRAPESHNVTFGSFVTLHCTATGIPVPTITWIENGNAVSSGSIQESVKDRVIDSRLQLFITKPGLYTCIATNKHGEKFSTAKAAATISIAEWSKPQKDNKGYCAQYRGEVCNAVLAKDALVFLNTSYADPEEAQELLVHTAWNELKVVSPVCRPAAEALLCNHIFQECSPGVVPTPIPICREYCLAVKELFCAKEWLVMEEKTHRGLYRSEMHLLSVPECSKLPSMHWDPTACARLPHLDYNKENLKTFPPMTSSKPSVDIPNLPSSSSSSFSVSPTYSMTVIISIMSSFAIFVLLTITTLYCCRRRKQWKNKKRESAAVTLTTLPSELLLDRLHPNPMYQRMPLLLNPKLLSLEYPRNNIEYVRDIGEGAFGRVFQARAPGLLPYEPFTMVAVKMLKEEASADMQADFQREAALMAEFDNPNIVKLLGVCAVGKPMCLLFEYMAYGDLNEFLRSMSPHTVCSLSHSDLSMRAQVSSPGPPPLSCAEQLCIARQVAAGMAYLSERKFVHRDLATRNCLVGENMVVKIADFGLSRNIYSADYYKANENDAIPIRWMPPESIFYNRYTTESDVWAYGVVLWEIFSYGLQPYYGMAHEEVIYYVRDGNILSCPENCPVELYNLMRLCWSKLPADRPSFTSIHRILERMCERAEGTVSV

Sequence of Leukocyte tyrosine kinase receptor (Homo sapiens) (P29376 whole entry): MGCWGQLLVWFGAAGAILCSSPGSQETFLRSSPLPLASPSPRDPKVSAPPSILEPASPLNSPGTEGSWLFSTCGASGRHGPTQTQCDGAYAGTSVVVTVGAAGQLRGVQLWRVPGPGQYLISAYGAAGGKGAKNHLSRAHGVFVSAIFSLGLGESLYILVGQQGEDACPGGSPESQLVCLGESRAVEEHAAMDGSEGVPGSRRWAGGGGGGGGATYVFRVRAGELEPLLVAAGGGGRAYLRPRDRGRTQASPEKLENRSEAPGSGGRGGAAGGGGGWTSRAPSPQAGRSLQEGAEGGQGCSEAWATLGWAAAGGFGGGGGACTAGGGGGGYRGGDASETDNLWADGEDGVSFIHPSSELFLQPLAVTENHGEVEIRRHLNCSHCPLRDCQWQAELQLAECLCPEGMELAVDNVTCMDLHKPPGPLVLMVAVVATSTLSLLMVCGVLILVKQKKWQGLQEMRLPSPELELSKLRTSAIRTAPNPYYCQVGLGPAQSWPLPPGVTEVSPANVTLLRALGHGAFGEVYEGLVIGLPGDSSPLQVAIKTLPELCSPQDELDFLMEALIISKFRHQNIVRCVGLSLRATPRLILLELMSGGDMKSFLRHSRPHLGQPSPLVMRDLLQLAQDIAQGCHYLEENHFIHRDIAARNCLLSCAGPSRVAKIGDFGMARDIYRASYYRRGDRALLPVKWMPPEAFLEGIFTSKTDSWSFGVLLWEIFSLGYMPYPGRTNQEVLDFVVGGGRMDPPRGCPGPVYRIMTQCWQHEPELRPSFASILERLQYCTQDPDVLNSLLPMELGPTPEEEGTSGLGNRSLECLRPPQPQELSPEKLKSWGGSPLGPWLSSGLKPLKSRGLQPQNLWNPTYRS
Sequence of Tyrosine-protein kinase Lyn (Homo sapiens) (P07948 2-512 limits assumed): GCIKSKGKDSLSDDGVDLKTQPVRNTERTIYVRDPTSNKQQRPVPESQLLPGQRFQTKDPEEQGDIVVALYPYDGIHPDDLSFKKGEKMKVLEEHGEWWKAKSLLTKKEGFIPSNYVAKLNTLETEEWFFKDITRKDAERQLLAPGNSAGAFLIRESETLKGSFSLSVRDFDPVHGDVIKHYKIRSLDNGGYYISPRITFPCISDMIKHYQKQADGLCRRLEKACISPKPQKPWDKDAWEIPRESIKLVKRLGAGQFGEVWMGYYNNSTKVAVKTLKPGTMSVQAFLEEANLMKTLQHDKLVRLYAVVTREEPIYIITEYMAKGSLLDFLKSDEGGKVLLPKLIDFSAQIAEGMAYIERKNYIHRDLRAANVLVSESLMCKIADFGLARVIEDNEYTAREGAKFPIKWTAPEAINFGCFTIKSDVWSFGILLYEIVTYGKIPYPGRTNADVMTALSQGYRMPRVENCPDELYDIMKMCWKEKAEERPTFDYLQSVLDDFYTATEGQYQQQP

Row | Structure (SMILES) | inhibition [1] | inhibition [2] | inhibition [3] | inhibition [4] | inhibition [5] | inhibition [6] | inhibition [7] | inhibition [8] | inhibition [9] | inhibition [10]
1 | COC(=O)Nc1nc2ccc(Oc3ccc(NC(=O)Nc4cc(C(F)(F)F)ccc4F)cc3)cc2s1 | 2.2% | 28.7% | 70.5% | 22.6% | 66.5% | 0.03% | 4.8% | 9.69% | 34.6% | 76.3%
2 | COc1ccccc1-c1cc(/C=C2\C(=O)Nc3ncc(Br)cc32)cc(Br)c1O | 5.69% | 6% | 14.4% | 4.58% | 9.46% | 3.28% | 7.77% | 1.57% | 4.03% | 1.98%
3 | CNC(=O)c1cncc(/C=C/c2ccccc2C)c1 | 2.98% | 7.42% | 18.9% | 3.73% | 14.9% | -0.15% | 1.66% | 9.7% | 5.5% | 3.91%
4 | O=C(O[C@H]1CN[C@H](C#Cc2cc3ncnc(Nc4ccc5c(cnn5Cc5ccccc5)c4)c3s2)C1)N1CCOCC1 | -0.87% | 1.1% | 1.11% | 1.54% | 0.75% | 1.33% | 9.62% | 5.14% | 1.77% | 0.92%
5 | CS(=O)(=O)Nc1ccc(-c2ccc3c(NC(=O)C4CC4)n[nH]c3c2)cc1 | 3.75% | 3.8% | 4.62% | 2.46% | 3.58% | 0.84% | 3.15% | 6.7% | -3.22% | 3.2%
6 | COc1ccc2ncn(-c3cc(O[C@H](C)c4ccccc4C(F)(F)F)c(C(N)=O)s3)c2c1 | 1.97% | 0.92% | 1.75% | -0.04% | 1.72% | -0.24% | 2.59% | -3.32% | 0.66% | 3.55%
7 | CS(=O)(=O)CCNCc1ccoc1-c1ccc2ncnc(Nc3ccc(OCc4ccccc4)cc3)c2c1 | 1.37% | 2.38% | 4.27% | 1.69% | 4.32% | 3.82% | 25.2% | 3.02% | 4.88% | 1.36%
8 | CN1CCC(C(=O)Nc2n[nH]c3nc(-c4ccc(O)cc4)c(Br)cc23)CC1 | 50.1% and 45.5% | 4.2% and 2.89% | 8.89% and 2.99% | 2.55% and 3.95% | 6.26% and 2.78% | 1.28% and 4.74% | 4.17% and 6.1% | 3.13% and 11.9% | 14.2% and 6.92% | 2.28% and 1.53%
9 | CNC(=O)c1ncccc1Nc1nc(Nc2cc3c(cc2OC)CCCN3C(=O)CN(C)C)nc2[nH]ccc12 | 94.4% | 3.52% | 4.53% | 2.33% | 3.27% | 0.94% | 4.5% | 6.6% | 10.1% | 5.51%
10 | CCn1c(-c2nonc2N)nc2cncc(C(=O)NCCNC)c21 | 5.16% | 5.55% | 6.4% | 3.01% | 4.46% | 3.05% | 3.22% | 1.82% | 4.45% | 5.69%
11 | Nc1ncnc2occ(-c3ccc(NC(=O)Nc4cc(C(F)(F)F)ccc4F)cc3)c12 | 53.6% and 34% | 20.4% and 9.18% | 73.7% and 57.2% | 17.2% and 6.3% | 70.5% and 53.6% | 4.87% and 1.22% | 34.7% and 21.6% | 11% and 2.19% | 29.8% and 11% | 87.2% and 84.2%
12 | O=C(Nc1n[nH]c2nnc(-c3cccnc3)cc12)C1CC1 | 0.15% | 0.94% | 1.49% | 1.05% | 1.61% | 1.05% | 1.8% | 3.88% | 0.68% | -0.19%
13 | Cn1c(-c2nonc2N)nc2cnccc21 | 4.18% | 4.05% | 2.29% | 2.97% | 1.52% | 1.12% | 3.84% | 3.78% | 3.65% | 2.14%
14 | COC(=O)Nc1nc2cc(Oc3ccc(NC(=O)Nc4ccccc4)cc3)ccc2[nH]1 | 4.01% | 3.96% | 8.66% | 2.63% | 6.73% | 1.34% | 2.99% | 2.87% | 18.7% | 3.96%
15 | NS(=O)(=O)c1ccc(N/N=C2\C(=O)Nc3cccc(CCc4ccncc4)c32)cc1 | 1.43% | 2.64% | 6.56% | 2.69% | 5.45% | 2.62% | 3.17% | 10.5% | 15.4% | 12.2%
